# According to PubChem BioAssay (NCATS):
# Active and inactive are the calls of the source. The rule behind the calls is not given here.
# Conditions: Ebola virus entry assay, reporter ratio channel; Channel type: primary
Structure (SMILES),AC50,outcome
O=C(Nc1ccccc1)OCC(CN1CCCCC1)OC(=O)Nc1ccccc1 (stereo not given),10 µM (active),–
C[n+]1cc2c3c(ccc2c2ccc4cc5c(cc4c21)OCO5)OCO3,17.8 µM (active),–
CCC(=O)O[C@]1(C(=O)COC)[C@@H](C)C[C@H]2[C@@H]3CCC4=CC(=O)C=C[C@]4(C)C3(F)[C@@H](O)C[C@@]21C (stereo not given in full),–,inactive
O=C(Cn1ccnc1[N+](=O)[O-])NCCO,–,inactive
CCN(CCCc1ccccc1)CCCc1ccccc1,4.47 µM (active),–
c1ccc(CNCCNCc2ccccc2)cc1,25.1 µM (active),–
NC1(c2ccc(-c3nc4ccn5c(=O)[nH]nc5c4cc3-c3ccccc3)cc2)CCC1,2.51 µM (active),–
Nc1ccc(C(=O)N2CC3CC(CN(Cc4ccccc4)C3)C2)cc1,31.6 µM (active),–
CC(=O)OCC(=O)[C@@]12N=C(C)O[C@@H]1C[C@H]1[C@@H]3CCC4=CC(=O)C=C[C@]4(C)[C@H]3[C@@H](O)C[C@@]12C,–,inactive
CCCCCOc1ccccc1/C(=C\SC)n1ccnc1,–,inactive
NCCc1ccc(O)c(O)c1,–,inactive
O=c1[nH]c2ccccc2n1CCCN1CCN(C(c2ccccc2)c2ccccc2)CC1,3.98 µM (active),–
CC(=O)OCC(=O)[C@@]1(O)CC[C@H]2[C@@H]3CCC4=CC(=O)C=C[C@]4(C)[C@H]3[C@@H](O)C[C@@]21C,–,inactive
CC(C)(C)c1ccc(C(O)CCCN2CCC(C(O)(c3ccccc3)c3ccccc3)CC2)cc1 (stereo not given),0.891 µM (active),–
O=C(Nc1ccc(S(=O)(=O)N2CCOCC2)cc1)c1cc(Cl)ccc1NS(=O)(=O)c1ccc(Cl)s1,39.8 µM (active),–
